A selection: hits, their analogues and other compounds. The true share with any hit is near 3.5%.
FBW7 act: human FBW7 E3 ligase activation, primary screen | AlphaScreen FBW7–phospho-cyclin E peptide binding, activator screen | normalized activity (activation), % at 26.1 µM | actives 0.13% (n = 650,000); in the data active = normalized activity above about 1.9%;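 note: purified mutant Fbw7 with reduced substrate affinity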
MITF primary: inhibitors of human MITF | O75030 | AlphaScreen MITF homodimerization, bead proximity signal | inhibition, % at 2.6 µM | actives 0.91% (n = 650,000); in the data active = inhibition above about 50%
Target sequence (O75030 whole entry, looked up): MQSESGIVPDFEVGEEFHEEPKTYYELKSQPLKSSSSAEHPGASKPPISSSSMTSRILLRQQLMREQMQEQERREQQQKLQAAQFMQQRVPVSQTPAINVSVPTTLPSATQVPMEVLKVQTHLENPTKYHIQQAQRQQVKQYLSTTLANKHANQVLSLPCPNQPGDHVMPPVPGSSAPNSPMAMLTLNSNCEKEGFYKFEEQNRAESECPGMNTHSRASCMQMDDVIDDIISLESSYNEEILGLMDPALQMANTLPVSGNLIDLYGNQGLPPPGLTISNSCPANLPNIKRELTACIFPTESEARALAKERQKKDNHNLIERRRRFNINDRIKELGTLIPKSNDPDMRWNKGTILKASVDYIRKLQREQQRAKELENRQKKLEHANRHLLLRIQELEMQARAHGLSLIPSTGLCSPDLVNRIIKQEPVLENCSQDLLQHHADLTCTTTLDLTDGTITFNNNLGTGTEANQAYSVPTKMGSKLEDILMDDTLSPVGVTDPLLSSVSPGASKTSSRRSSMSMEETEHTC
GPR151 ag: activators of human GPR151; PathHunter beta-arrestin GPR151 cells, luminescence; activation, % at 11.2 µM; actives 1% (n = 650,000); in the data active = activation above about 4.9%
TEAD-YAP inh: TEAD-YAP interaction inhibition | HEK-TIYL cells, TEAD-Gal4/YAP UAS-luciferase luminescence | inhibition, % at 9.12 µM | actives 1.4% (n = 640,000) | AID 1259422; in the data active = inhibition above about 32%
Of the large screens only hits and unclear results are named; the others gave an inactive call; ! = not confirmed by another sample.

CC(NC(=O)c1cnc2ccccn12)c1ccc(F)cc1 (stereo unspecified)	FBW7 act 2.8
Nc1sc2c([n+]1CCCS(=O)(=O)O)CCCC2	none
Cc1ccc(NC(=O)N[C@H]2C[C@H]3C(=O)N4CCC[C@H]4C(=O)N3C2)cc1C	none
COC(=O)c1ccc(CSCC(=O)c2cc(C)n(CC3CCCO3)c2C)cc1 (stereo unspecified)	TEAD-YAP inh 37
Cc1ccc(-c2cc(C(=O)N3CCN(c4ccccc4)CC3)c3ccccc3n2)s1	TEAD-YAP inh 49
Cc1cc(/C=C2\Sc3ccccc3N2C)cc(C)[n+]1CCCN1CCOCC1	TEAD-YAP inh 41
CCOc1ccccc1C(=O)NC1CC(=O)N(c2ccc(C)c(C)c2)C1 (stereo unspecified)	TEAD-YAP inh 43.0
COc1ccc(/C=N/OCC(=O)Nc2sc3c(c2C#N)CC(C)(C)NC3(C)C)cc1	none
CC(=O)c1[nH]c(C)c(C(=O)NCc2cccs2)c1C	none
COc1cccc(C(=O)OCC(=O)NC(C)(C)C)c1OC	none
COc1ccc2nc3c(cc2c1)c(N)nn3C(=O)c1cc(OC)c(OC)c(OC)c1	TEAD-YAP inh 61.9
OCCCCNCc1c(F)cccc1Cl	none
COC(=O)c1ccc(NC(=O)CN(c2cc([N+](=O)[O-])ccc2C)S(C)(=O)=O)cc1	none
CC(C)(C)C(=O)Oc1ccc2c(c1)O/C(=C\c1ccncc1)C2=O	none
CC1=CC(C)(C)N(S(=O)(=O)c2ccc(Cl)cc2)c2c(C)cc(C)cc21	none
O=C(Cc1ccc(Cl)cc1)Nc1ccc(C(=O)N2CCCCC2)cc1	none
COc1ccc(NCC(O)Cn2c3ccccc3c3ccccc32)cc1 (stereo unspecified)	TEAD-YAP inh 51
COc1ccc(C)cc1S(=O)(=O)NCCc1csc2nc(-c3ccc(F)cc3)nn12	none
COc1cccc(NC(=O)N2CCN(c3c4c(nc5ncnn35)CCCC4)CC2)c1	none
Cc1nc2c(C(=O)Nc3ccc(Cl)cc3)snc2c(=O)[nH]1	none
CCOCCCNC(=O)c1ccc2c(c1)nc(C)n2-c1ccc(F)c(F)c1	none
CC1CCCN(C2=NC(=O)/C(=C\c3ccc(O)cc3)S2)C1 (stereo unspecified)	TEAD-YAP inh 61
CCN(CC)c1cc(C)nc(Nc2ccc(NC(=O)C(C)C)cc2)n1	TEAD-YAP inh 48
Oc1ccc(C2=Nn3c(nnc3-c3ccccc3Cl)SC2)cc1O	TEAD-YAP inh 63
Cc1cc2c(cc1C)C(c1cccc(Cl)c1)CC(=O)N2 (stereo unspecified)	TEAD-YAP inh 36.7
O=[N+]([O-])c1cc(CN2CCC(c3ccccc3)C2)c(O)c2ncccc12 (stereo unspecified)	MITF primary 55, TEAD-YAP inh 32
O=c1[nH]c(N2CCOCC2)nc2c1CCN(Cc1ccccc1)C2	FBW7 act 2.7
CCCC(=O)Nc1ccccc1NC(=O)COc1ccc(Br)c(C)c1	none
O=C(CN1CCOCC1)Nc1ccc([N+](=O)[O-])cc1C(=O)Nc1ccccc1F	none
CC1Sc2ccc(C#N)cc2N(Cc2cccc(F)c2)C1=O (stereo unspecified)	none
Cn1cccc1CN1CCN(C(=O)c2cccc(F)c2)CC1	none
COc1ccc(C(=O)Oc2coc(CSc3ncccn3)cc2=O)c(OC)c1	none
Nc1cccc(-c2nc(C(=O)NCc3cccc(C(F)(F)F)c3)cs2)c1	none
COc1ccc2nc(NC(=O)c3sc4nc(C)nc(N5CCN(c6ccccn6)CC5)c4c3C)sc2c1	none
CC(C)[C@@H](CO)Nc1ccc2ncc(-c3ccc(N)cc3)n2n1	FBW7 act 17
COc1cccc(NC(=O)CSC2=C(C#N)C(c3cccs3)CC(=O)N2)c1 (stereo unspecified)	TEAD-YAP inh 39.6
CC(=O)NC(c1ccc2c(c1)OCO2)c1cc(Cl)c2cccnc2c1O (stereo unspecified)	TEAD-YAP inh 71
CCC(=O)Nc1ccc(C2=NNC(=NC3CC3)SC2)cc1	TEAD-YAP inh 51
Cc1c(N/N=C(\C#N)C(=O)c2ccccc2)c(=O)n(-c2ccccc2)n1C	none
COc1ccc(C[C@@H]2NC(=O)[C@H]3CN(Cc4ccc5ncccc5c4)CCN3C2=O)cc1	none
CCOc1ccc(-n2c(-c3ccccc3)c[n+]3c2CCCCC3)cc1	TEAD-YAP inh 66
CCOC(=O)CN(C)C(=O)c1cc(COc2ccc(C(C)=O)cc2)on1	none
O=C(COc1ccccc1)N1c2ccccc2Sc2ccccc21	TEAD-YAP inh 62
Cc1ccc(-n2cc(/C=C3/C(=O)NC(=O)N(Cc4ccco4)C3=O)cn2)cc1	MITF primary 73
CC(C)CNS(=O)(=O)c1cccc2cc(N)ccc12	none
CCOC(=O)C1=C(C)NC2=C(C(=O)C(C(=O)OC)C(C)C2)C1c1cc(Cl)c(O)c(OCC)c1 (stereo unspecified)	none
CCC(=O)N1N=C(c2ccc(NS(=O)(=O)CC)cc2)CC1c1ccc(OC)cc1 (stereo unspecified)	none
Cc1cc2nc3c(nc2cc1C)-c1ccccc1C3=O	TEAD-YAP inh 33
CCOC(=O)CSC1=C(C#N)C(c2cccc(Cl)c2)CC(=O)N1 (stereo unspecified)	TEAD-YAP inh 66
O=C(NC(c1ccc(Cl)cc1)c1ccc2cccnc2c1O)C1CCCCC1 (stereo unspecified)	none
CC(=O)Nc1ccc(NC(=O)C(CCS(C)(=O)=O)N2Cc3ccccc3C2=O)cc1 (stereo unspecified)	none
O=C(Nc1ccc(C23CC4CC(CC(c5ccccc5)(C4)C2)C3)cc1)c1cc([N+](=O)[O-])ccc1Cl	TEAD-YAP inh 59
O=C(Nc1ccc(F)cc1)c1cc([N+](=O)[O-])ccc1Cl	TEAD-YAP inh 33
O=[N+]([O-])c1cccc(CN2CCN(Cc3cc(Br)ccc3O)CC2)c1	MITF primary 65
Cc1ccc(C)c(NC(=O)C23CCC(C)(C(=O)C2=O)C3(C)C)c1 (stereo unspecified)	none
CC(C)(C)c1ccccc1NC(=O)CSc1nnc2ccccn12	none
O=C(N/N=C/c1ccc(Br)s1)c1ccncc1	TEAD-YAP inh 35.9
Cc1ccc(CN2CCN(C(=O)c3ccccc3F)CC2)cc1	none
O=C(Oc1ccc([N+](=O)[O-])c2cccnc12)c1ccccc1	MITF primary 82, TEAD-YAP inh 57
COC(=O)c1cc(C)nc2c1C(=O)C(=O)C=C2N1CCOCC1	TEAD-YAP inh 41
CCOC(=O)CSC1=C(C#N)C(c2ccc(Cl)cc2)CC(=O)N1 (stereo unspecified)	none
O=C1/C(=C/c2ccc([N+](=O)[O-])cc2)C=C(c2ccccc2)N1c1ccc(-c2ccccc2)cc1	none
O=C(CSc1ccc2nnc(-c3cccnc3)n2n1)N1CCCCCC1	none
O=c1cc(-c2ccccc2)oc2cc(O)ccc12	TEAD-YAP inh 51!
Cc1ccn2cc(-c3ccc(F)cc3)nc2c1	TEAD-YAP inh 73
CN1CCN(c2ccc(-c3cncc(/C=C/c4ccccc4)n3)cn2)CC1	TEAD-YAP inh 41
O=C(NCCO)/C(=C/c1cccc([N+](=O)[O-])c1)NC(=O)c1cccc(Br)c1	none
CCOC(=O)C(=O)Nc1nnc(-c2ccco2)s1	none
O=C1C(=O)N(Cc2ccc(Cl)c(Cl)c2)c2ccc([N+](=O)[O-])cc21	none
Cc1ccc(C(=O)CN(C(=O)CCl)c2ccccc2)cc1	TEAD-YAP inh 36.4
C#CCOc1cc(Br)c(/C=C2/NC(=O)NC2=O)cc1OCC	TEAD-YAP inh 32
COc1ccc(-c2csc(Nc3ccccc3OC)n2)c(OC)c1	none
O=C(O)c1cccc(COc2ccc(CO)cc2Br)c1	TEAD-YAP inh 84

Source: PubChem
